Ten compounds from PubChem BioAssay (Tox21) can be followed below.

Molecules are shown by their SMILES. Several values for one entry are separate records, joined by “and”; a condition that tells them apart may be missing. Identical values can stand only once. Records with an inconclusive call do not appear. Where a structure was tested more than once in an assay, its records may differ in their call. Activity calls are given as the source filed them. Unless noted, the call rests on the fitted dose curve; in most records, active means well fitted curve in the direction sought with a large enough effect in the repeat runs; inconclusive means weak or mixed curves; inactive means no such curve, though single readings can be large; an effect the other way counts as inactive or inconclusive.

The nature of test [1]: Human pregnane X receptor (PXR) small molecule agonists, qHTS cell viability counter screen (AID 1346977). Further: nearly all actives have a fitted effect of over 50% in size. The procedure, abridged: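 PXR-Luc HepG2 cells in medium with 5% charcoal-stripped FBS were pre-incubated 5hr, then exposed to compounds for 24hr at 37C. Viability was read in the same wells by CellTiter-Fluor fluorescence, reagent added after 23hr with a 1hr incubation.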

Test [2] is described as follows: Caspase-3/7 induction in HepG2 cells by small molecules, qHTS assay (AID 1346978). Further: nearly all actives have a fitted effect of over 15% in size. Further: potency means the concentration at half of the fitted maximal effect. The method, boiled down:
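Wild-type HepG2 cells (2,000/well) were settled 5 h at 37 C, 5% CO2, then exposed to compounds in DMSO for 17 h. Caspase-3/7 activity was read by luminescence 30 min after adding Caspase-Glo 3/7 reagent at room temperature.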
For orientation: In qHTS, concentration-response curves come from the screen itself.

The nature of test [3]: Caspase-3/7 induction in CHO-K1 cells by small molecules, qHTS cell viability counter screen (AID 1346979). Further: nearly all actives have a fitted effect of over 35% in size. Further: potency means the concentration at half of the fitted maximal effect. The procedure, abridged:
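Wild-type CHO-K1 cells were seeded at 1,500 per well, rested 5hr at 37 C, then exposed to compounds in DMSO. After 16hr, CellTiter-Fluor reagent was added and fluorescence read 1hr later as the viability measure.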

Test [4] is described as follows: Caspase-3/7 induction in CHO-K1 cells by small molecules, qHTS assay (AID 1346980). Further: nearly all actives have a fitted effect of over 15% in size. The method, boiled down:
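Wild-type cells were seeded at 1,500 per well and settled 5 hr at 37 C, 5% CO2, then exposed to DMSO-dissolved compounds for 17 hr. Caspase-Glo 3/7 reagent was added, and luminescence was read after 30min at room temperature.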

A short description of test [5]: Caspase-3/7 induction in HepG2 cells by small molecules, qHTS cell viability counter screen (AID 1346981). Further: series mostly up to about 92 µM; nearly all actives have a fitted effect of over 30% in size. The procedure, abridged: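 Wild-type HepG2 cells, 2,000/well, settled 5 hr at 37 C, 5% CO2 before compound addition. Viability read by CellTiter-Fluor fluorescence, reagent added after 16 hr compound exposure, then 1 hr at 37C, in the same wells as the caspase read.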

The target of test [6] is Cytochrome P450 2D6 (Homo sapiens) (UniProt P10635). The experiment in a line: Cytochrome P450 Family 2 Subfamily D Member 6 (CYP2D6) small molecule antagonists: luciferase reporter qHTS assay (AID 1671196). Further: nearly all actives have a fitted effect of over 50% in size. Further: potency means the concentration at half of the fitted maximal effect. The method, boiled down: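 Cell-free P450-Glo system: CYP2D6 with proluciferin substrate was pre-incubated with compound for 10 min, then reacted with NADPH regeneration for 1 h at room temperature. Luciferin product was detected after 20 min, and data were reported as relative luminescence units.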
In general terms: Reporter assays use an easily measured gene product as a stand-in for the process of interest.

The target of test [7] is Cytochrome P450 2C19 (Homo sapiens) (UniProt P33261). The test can be described thus: Cytochrome P450 Family 2 Subfamily C Member 19 (CYP2C19) small molecule antagonists: luciferase reporter qHTS assay (AID 1671197). Further: nearly all actives have a fitted effect of over 65% in size. Further: potency means the concentration at half of the fitted maximal effect. The procedure, abridged: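 Inhibition of CYP2C19 was scored from loss of luminescence in a P450-Glo proluciferin substrate assay, NADPH-started and run 1 h at 37C, with ketoconazole as positive control.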

Test [8] deals with Cytochrome P450 2C9 (Homo sapiens) (UniProt P11712). The experiment in a line: Cytochrome P450 Family 2 Subfamily C Member 9 (CYP2C9) small molecule antagonists: luciferase reporter qHTS assay (AID 1671198). Further: nearly all actives have a fitted effect of over 50% in size. Further: potency means the concentration at half of the fitted maximal effect. The procedure, abridged:
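CYP2C9 activity was measured with a P450-Glo proluciferin substrate. Enzyme–substrate mix was held with compound for 10 min at room temperature, then NADPH regeneration solution was added for 1 h at 37C. Luciferin product was read as luminescence.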

The target of test [9] is Cytochrome P450 1A2 (Homo sapiens) (UniProt P05177). The experiment in a line: Cytochrome P450 Family 1 Subfamily A Member 2 (CYP1A2) small molecule antagonists: luciferase reporter qHTS assay (AID 1671199). Further: nearly all actives have a fitted effect of over 50% in size. Further: potency means the concentration at half of the fitted maximal effect. The method, boiled down:
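P450-Glo CYP1A2 enzyme–proluciferin substrate mix with compound 10 min at room temperature, then NADPH regeneration 1 h at room temperature. Luciferin detection reagent added, luminescence read after 20 min; furafylline positive control.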

In test [10] the target is Voltage-gated inwardly rectifying potassium channel KCNH2 (Homo sapiens) (UniProt Q12809). The test can be described thus: Human Ether-a-go-go-Related Gene (hERG) channel small molecule antagonists: fluorescence cell-based qHTS assay (AID 1671200). Further: nearly all actives have a fitted effect of over 50% in size. Further: potency means the concentration at half of the fitted maximal effect. The procedure, abridged:
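U2OS cells expressing the channel were plated at 1000 cells/well, incubated overnight at 37 C, then loaded with FluxOR II thallium-sensitive dye for 1 h at room temperature in the dark, with a further 10 min at room temperature before stimulation.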

The target of test [11] is Cytochrome P450 3A4 (Homo sapiens) (UniProt P08684). The experiment in a line: Cytochrome P450 Family 3 Subfamily A Member 4 (CYP3A4) small molecule antagonists: luciferase reporter qHTS assay (AID 1671201). Further: nearly all actives have a fitted effect of over 50% in size. Further: potency means the concentration at half of the fitted maximal effect. The method, boiled down:
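P450-Glo CYP3A4 system with proluciferin substrate; compounds preincubated 10 min RT with enzyme-substrate mix, then NADPH regeneration added for 1 h RT. Detection reagent 20 min, luminescence read as relative luminescence units.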

The target of test [12] is Nuclear receptor subfamily 1 group I member 2 (Homo sapiens) (UniProt O75469). The experiment in a line: Human pregnane X receptor (PXR) small molecule agonists, qHTS assay (AID 1346982). Further: nearly all actives have a fitted effect of over 35% in size. Further: potency means the concentration at half of the fitted maximal effect. The method, boiled down: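 PXR-Luc HepG2 reporter cells (CYP3A4-driven luciferase) in 5% charcoal-stripped FBS medium, plated 5 h before compound addition, then treated 24 h at 37C. Luciferase read by ONE-Glo luminescence after 30 min at room temperature.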

For test [13], the target named is Thyrotropin-releasing hormone receptor (Homo sapiens) (UniProt P34981). The test can be described thus: qHTS assay to identify small molecule agonists of the thyrotropin-releasing hormone receptor (TRHR) signaling pathway (AID 1346891; calls by dose curve; further: series mostly up to about 58 µM). The method, boiled down: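 TRHR-expressing HEK293 cells were plated 18 h at 37 °C/5% CO2, loaded with calcium dye 2 h at 37 °C, then given compound in DMSO; fluorescence was read kinetically for 3 min at 1 s intervals.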

Test [14] has as its target Nuclear receptor subfamily 1 group I member 2 (Rattus norvegicus) (UniProt Q9R1A7). The test can be described thus: Rat pregnane X receptor (rPXR) activation by small molecules, qHTS assay (AID 1346983). Further: nearly all actives have a fitted effect of over 20% in size. Conditions: rPXR luciferase reporter cells, One-Glo luminescence, 24 h; stronger effect = higher value. The procedure, abridged:
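Cell-based rPXR luciferase reporter assay, 2,000 cells per well, rested 5hr at 37 C before compound addition in DMSO, then 24 hr at 37 C. One-Glo reagent was added and luminescence read after 30 min at room temperature.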

For test [15], the target named is Nuclear receptor subfamily 1 group I member 2 (Homo sapiens) (UniProt O75469). The test can be described thus: CYP3A4 induction through human pregnane X receptor (PXR) by small molecules, qHTS assay (AID 1346984). Further: nearly all actives have a fitted effect of over 40% in size. The procedure, abridged:
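DPX-2 HepG2 cells carrying a PXR response element and CYP3A4-promoter luciferase construct, treated with compounds 24 hr at 37C. Then P450-Glo CYP3A4 Luciferin-IPA substrate (3uM final) for 3 hr at 37C, One-Glo added, luminescence read.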

For test [16] the target is unchanged. The test can be described thus: Human pregnane X receptor (PXR) activation by small molecules, qHTS assay (AID 1346985). Further: nearly all actives have a fitted effect of over 40% in size. The method, boiled down: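 DPX-2 cells (HepG2 co-transfected with a PXR response element and a CYP3A4-promoter luciferase construct) were seeded at 2,000 per well, rested 5 hr at 37C, then exposed to DMSO-dissolved compounds for 24 hr. Activation was read as luciferase luminescence.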
On the % scale 0 is the no-effect control and ±100 the full control effect.

Sequence of Thyrotropin-releasing hormone receptor (Homo sapiens) (P34981 whole entry, looked up): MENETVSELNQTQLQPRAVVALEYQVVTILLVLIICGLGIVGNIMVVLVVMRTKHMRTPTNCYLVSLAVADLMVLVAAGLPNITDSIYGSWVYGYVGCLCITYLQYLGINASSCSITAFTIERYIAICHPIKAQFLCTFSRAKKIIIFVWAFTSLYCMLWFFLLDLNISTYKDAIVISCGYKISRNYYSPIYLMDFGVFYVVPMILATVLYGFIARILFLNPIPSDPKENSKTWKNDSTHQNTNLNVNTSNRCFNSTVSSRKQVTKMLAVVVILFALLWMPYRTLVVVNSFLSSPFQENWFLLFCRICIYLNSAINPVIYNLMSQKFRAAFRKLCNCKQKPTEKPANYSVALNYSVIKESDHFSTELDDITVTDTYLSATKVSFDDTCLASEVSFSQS
Sequence of Cytochrome P450 3A4 (Homo sapiens) (P08684 whole entry, looked up): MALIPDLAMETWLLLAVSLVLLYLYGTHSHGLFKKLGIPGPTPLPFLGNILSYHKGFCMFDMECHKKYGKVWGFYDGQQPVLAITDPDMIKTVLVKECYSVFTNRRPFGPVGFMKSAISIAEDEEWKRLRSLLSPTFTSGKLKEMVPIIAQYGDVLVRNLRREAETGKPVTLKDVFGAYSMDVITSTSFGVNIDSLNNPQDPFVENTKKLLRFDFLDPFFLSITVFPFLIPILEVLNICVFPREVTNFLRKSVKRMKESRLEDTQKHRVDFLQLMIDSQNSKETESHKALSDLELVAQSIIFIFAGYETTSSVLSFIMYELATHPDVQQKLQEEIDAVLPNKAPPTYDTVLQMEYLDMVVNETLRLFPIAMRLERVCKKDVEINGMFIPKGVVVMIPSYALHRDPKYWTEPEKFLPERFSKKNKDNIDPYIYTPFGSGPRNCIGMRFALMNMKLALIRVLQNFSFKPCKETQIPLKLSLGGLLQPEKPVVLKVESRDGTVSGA
Sequence of Cytochrome P450 2D6 (Homo sapiens) (P10635 whole entry, looked up): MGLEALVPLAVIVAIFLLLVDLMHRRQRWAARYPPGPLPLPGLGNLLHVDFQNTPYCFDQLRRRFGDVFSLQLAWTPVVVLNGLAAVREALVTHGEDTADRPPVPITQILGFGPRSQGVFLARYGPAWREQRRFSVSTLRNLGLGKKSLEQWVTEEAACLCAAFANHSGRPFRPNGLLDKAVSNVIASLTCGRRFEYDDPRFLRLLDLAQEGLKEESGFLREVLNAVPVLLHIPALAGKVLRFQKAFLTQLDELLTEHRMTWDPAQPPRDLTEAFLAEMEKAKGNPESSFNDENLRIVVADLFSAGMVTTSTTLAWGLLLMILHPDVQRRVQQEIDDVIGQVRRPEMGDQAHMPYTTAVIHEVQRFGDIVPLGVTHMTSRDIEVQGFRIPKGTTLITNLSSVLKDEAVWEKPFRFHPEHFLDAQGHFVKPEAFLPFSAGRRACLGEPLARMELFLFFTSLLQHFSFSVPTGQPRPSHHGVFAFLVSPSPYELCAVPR
Sequence of Voltage-gated inwardly rectifying potassium channel KCNH2 (Homo sapiens) (Q12809 whole entry, looked up): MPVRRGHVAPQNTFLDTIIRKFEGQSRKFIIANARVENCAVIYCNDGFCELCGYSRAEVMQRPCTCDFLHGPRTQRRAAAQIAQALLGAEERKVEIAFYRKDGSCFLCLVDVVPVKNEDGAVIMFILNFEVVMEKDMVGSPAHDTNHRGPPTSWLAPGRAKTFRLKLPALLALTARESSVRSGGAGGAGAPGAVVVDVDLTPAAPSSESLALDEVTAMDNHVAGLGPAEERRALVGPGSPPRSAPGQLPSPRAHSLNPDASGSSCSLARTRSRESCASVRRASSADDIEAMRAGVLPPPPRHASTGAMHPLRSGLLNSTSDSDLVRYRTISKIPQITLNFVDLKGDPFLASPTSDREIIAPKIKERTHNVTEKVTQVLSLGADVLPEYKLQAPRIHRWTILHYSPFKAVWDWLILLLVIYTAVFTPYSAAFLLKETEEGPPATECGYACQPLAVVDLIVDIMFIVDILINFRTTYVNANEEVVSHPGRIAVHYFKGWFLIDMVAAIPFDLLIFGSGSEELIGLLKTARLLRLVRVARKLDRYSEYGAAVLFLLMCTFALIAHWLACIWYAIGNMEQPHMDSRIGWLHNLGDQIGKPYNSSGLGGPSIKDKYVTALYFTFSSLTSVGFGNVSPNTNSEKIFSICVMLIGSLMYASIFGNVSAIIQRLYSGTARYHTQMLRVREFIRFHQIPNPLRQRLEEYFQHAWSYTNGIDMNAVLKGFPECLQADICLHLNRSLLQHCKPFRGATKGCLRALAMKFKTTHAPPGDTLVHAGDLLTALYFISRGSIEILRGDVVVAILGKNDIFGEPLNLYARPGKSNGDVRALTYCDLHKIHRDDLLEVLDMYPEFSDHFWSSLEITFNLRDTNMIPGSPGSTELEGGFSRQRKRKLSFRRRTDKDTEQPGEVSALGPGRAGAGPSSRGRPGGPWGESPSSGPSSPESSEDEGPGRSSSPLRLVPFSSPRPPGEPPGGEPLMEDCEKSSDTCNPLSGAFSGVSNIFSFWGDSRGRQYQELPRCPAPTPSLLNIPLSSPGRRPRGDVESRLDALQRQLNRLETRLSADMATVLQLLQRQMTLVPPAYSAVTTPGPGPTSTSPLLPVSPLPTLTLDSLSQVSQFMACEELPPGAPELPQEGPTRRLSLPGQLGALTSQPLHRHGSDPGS
Sequence of Cytochrome P450 1A2 (Homo sapiens) (P05177 whole entry, looked up): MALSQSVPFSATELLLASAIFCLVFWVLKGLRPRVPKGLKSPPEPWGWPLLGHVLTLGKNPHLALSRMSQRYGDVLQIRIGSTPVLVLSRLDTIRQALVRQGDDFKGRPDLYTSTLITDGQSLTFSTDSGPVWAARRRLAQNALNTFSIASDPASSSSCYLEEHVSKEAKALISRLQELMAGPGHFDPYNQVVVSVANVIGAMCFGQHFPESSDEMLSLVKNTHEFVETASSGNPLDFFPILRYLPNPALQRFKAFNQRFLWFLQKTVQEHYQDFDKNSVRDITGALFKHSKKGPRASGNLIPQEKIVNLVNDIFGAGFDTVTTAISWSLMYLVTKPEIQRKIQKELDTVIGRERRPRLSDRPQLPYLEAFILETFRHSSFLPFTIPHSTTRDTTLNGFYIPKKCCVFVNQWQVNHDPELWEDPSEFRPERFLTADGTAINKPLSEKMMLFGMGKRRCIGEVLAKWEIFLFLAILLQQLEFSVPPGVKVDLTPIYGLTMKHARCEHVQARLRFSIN
Sequence of Cytochrome P450 2C19 (Homo sapiens) (P33261 whole entry, looked up): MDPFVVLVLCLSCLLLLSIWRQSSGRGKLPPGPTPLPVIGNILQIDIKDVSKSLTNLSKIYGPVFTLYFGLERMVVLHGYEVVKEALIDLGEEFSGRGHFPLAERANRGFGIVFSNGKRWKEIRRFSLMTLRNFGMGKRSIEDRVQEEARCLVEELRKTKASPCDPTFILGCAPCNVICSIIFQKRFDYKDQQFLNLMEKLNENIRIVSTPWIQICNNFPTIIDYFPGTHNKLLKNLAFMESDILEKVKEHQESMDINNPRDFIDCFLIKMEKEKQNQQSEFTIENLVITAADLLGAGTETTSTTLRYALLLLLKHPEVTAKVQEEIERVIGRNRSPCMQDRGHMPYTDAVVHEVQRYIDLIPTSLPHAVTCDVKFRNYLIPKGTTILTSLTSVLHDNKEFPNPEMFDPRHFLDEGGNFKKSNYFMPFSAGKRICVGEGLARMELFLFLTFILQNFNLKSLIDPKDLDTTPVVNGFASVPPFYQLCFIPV
Sequence of Cytochrome P450 2C9 (Homo sapiens) (P11712 whole entry, looked up): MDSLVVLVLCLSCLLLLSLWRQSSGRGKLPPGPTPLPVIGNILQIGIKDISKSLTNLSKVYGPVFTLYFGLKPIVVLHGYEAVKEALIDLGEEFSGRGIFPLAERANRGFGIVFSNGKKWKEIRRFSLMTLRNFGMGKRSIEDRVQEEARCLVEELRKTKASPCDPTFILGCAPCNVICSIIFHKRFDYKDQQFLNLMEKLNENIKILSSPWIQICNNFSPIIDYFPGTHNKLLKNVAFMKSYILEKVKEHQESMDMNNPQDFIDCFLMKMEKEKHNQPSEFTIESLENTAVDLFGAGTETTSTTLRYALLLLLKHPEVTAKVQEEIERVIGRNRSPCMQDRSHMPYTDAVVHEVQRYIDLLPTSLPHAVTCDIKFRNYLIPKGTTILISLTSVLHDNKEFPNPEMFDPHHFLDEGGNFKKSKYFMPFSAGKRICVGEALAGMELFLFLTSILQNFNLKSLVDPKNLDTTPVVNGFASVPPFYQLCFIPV
Sequence of Nuclear receptor subfamily 1 group I member 2 (Homo sapiens) (O75469 whole entry, looked up): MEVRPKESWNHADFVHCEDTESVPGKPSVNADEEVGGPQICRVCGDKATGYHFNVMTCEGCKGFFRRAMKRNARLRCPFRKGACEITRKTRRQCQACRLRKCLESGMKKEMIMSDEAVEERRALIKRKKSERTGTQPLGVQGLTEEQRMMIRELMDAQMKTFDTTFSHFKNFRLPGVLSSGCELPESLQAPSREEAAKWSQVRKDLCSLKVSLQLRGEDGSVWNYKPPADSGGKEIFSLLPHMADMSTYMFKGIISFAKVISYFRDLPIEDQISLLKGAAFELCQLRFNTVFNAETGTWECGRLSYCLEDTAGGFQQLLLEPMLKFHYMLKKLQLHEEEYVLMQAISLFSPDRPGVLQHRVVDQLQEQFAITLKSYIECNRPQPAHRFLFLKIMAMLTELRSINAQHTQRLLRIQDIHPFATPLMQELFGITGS
Sequence of Nuclear receptor subfamily 1 group I member 2 (Rattus norvegicus) (Q9R1A7 whole entry, looked up): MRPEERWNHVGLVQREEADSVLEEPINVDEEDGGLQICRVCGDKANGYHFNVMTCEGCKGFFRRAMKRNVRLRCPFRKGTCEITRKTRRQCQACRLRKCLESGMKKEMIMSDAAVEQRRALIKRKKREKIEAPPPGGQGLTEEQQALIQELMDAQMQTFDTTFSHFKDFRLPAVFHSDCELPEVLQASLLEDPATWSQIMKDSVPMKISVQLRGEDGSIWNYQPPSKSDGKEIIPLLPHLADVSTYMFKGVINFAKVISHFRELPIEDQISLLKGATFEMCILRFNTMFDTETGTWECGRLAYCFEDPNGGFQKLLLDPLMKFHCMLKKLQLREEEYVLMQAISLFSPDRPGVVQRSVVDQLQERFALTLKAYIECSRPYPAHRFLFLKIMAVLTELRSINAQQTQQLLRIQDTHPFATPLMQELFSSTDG

`CC(C)=CCl`: the Potency entry in test [1], in test [2], in test [3], in test [5], in test [7] and in [8] was “inactive” in each case. Further, the Potency result in [9], in [10] and in [11] was “inactive” throughout. The result in [4] was inactive. The Potency in test [6] is 10.1 µM (active) and inactive.
In the case of `CC(=O)OCc1ccco1`, the Potency entry in test [1], in test [5], in test [6], in test [8], in test [9] and in test [10] was “inactive” in each case. Further, the Potency entry in [11] was “inactive”. Also, the Potency in [2] is 60.8 µM (active) and inactive; in [3] it was 15.3 µM (active) and inactive; in test [12], 60.8 µM (active) and inactive; in test [7], 70.6 µM (active) and inactive. Further, the outcome in test [4] was inactive.
With `CC(CCO)CC(C)(C)C` (centres undefined), the outcome in test [13] and in test [4] was inactive. For the same compound, the Potency result in test [1], in test [2], in test [3], in test [5], in [6] and in test [9] was “inactive” each time. In addition, the Potency entry in test [10] and in [11] was “inactive” each time. Moreover, the Potency result in [7] is “inactive and 79.6 µM (active)”.
On to `CN(C)CCOC(=O)COc1ccc(Cl)cc1`, for which the result in [13], in test [4] and in test [16] was inactive. The Potency entry in [1], in [2], in test [5], in [15], in test [8] and in test [10] was “inactive” in each case. Moreover, the Potency entry in test [11] was “inactive”. Besides, the max activation in test [14] is -3.66% (inactive). Moreover, the Potency in test [6] is 35.5 µM (active) and 30.9 µM (active).
In the case of `C=C(C)[C@H]1CC=C(C)C(=O)C1`, the Potency entry in [1], in test [2], in [3], in test [5], in test [7] and in test [8] was “inactive” each time. In addition, the Potency entry in test [9], in test [10] and in test [11] was “inactive” in each case. Moreover, the compound was classed as inactive in [4]. Moreover, the Potency in test [6] is 18.2 µM (active) and inactive.
As for `C=CC(C)CCCC(C)(C)O` (centres undefined), the Potency result in test [1], in [2], in test [3], in test [5], in [12] and in test [7] was “inactive” each time. The Potency entry in test [8] and in test [11] was “inactive” throughout. Further, the compound was classed as inactive in test [4]. For the same compound, the Potency is 31.7 µM (active) in test [6]; 39.8 µM (active) in [9]; 43.6 µM (active) and inactive in test [10].
On to `CC(C)c1cccc(C(C)C)c1`, for which the Potency result in [1], in test [2], in test [3], in test [5], in test [12] and in test [6] was “inactive” each time. For the same compound, the Potency entry in test [8], in [9], in test [10] and in test [11] was “inactive” each time. For the same compound, the compound was classed as inactive in test [4].
For `CCNc1ccccc1`, the Potency result in [1], in test [2], in test [3], in test [5], in test [12] and in test [6] was “inactive” in each case. Also, the Potency result in [10] and in test [11] was “inactive” each time. Moreover, in test [4], the compound was classed as inactive. In addition, the Potency was 25.6 µM (active) in [7]; 32.3 µM (active) and inactive in test [9].
Regarding `CCOCC(=O)O`, the Potency result in test [1], in [2], in test [3], in test [5], in [12] and in test [7] was “inactive” throughout. Further, the Potency result in test [8], in test [9], in test [10] and in test [11] was “inactive” each time. In test [4], the compound was called inactive. In [6], the Potency was 32.4 µM (active) and 31.7 µM (active).
Turning to `COc1ccc(N)c(C)c1`, the Potency result in test [1], in test [2], in test [3], in [5] and in test [10] was “inactive” in each case. Besides, in [4], the result was inactive. In addition, the Potency in test [6] was 8.9 µM (active) and 31.7 µM (active); in [7], 39.8 µM (active) and 39.9 µM (active); in test [8] it was 35.4 µM (active) and 63.3 µM (active); in test [9], 15.8 µM (active) and 12.6 µM (active); in test [11], 31.6 µM (active).
